The text below walks through data of PubChem BioAssay AID1259416 (Broad Institute, 2018).

The structures appear in SMILES notation. The campaign covered roughly 69,000 compounds. About 2,600 (3.8%) were called active. Shown is part of a subset that was picked to be rich in actives. A number with no mark means an inactive call. No stated cut-off is given here; in the data, active means activity change below about -70% (passing the limit was not always enough); inconclusive means no clear call, values can overlap the other calls.

This assay is described as follows: inhibitors of Toxoplasma growth in IFN-γ-primed hosts – cell-based, primary screen (AID 1259416).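 Further: host cells are HeLa cells infected with Toxoplasma gondii.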 As to conditions: Toxoplasma gondii growth in IFN-gamma-treated host cells; stronger effect = lower value; concentration not given here.
`Cn1ccnc1-c1c(-c2ccccc2)ncn1CC(O)Cc1ccccc1` (stereo not drawn): the activity change, negative = inhibition is -0.253%.
`COCC1CCN(c2nc(C(C)(C)C)nc3c2cnn3C)C1` (stereo not drawn): the activity change, negative = inhibition was -12.1%.
For `CC1Cc2ccccc2N1C(=O)CN1C(=O)COc2ccc(C(=O)c3cccs3)cc21` (stereo not drawn), the activity change, negative = inhibition was -43.3%.
In the case of `Cc1cccc(Nc2nc(C(=O)Nc3cccc4c3CCCC4)nc3ccccc23)c1`, the activity change, negative = inhibition was -67.4%.
On to `CCCn1cc(C(=O)N(Cc2ccccn2)CC2CCCO2)c(C)n1` (stereo not drawn), for which the activity change, negative = inhibition is -1.25%.
For `COCc1nnn2c1CN(Cc1ccc(C)s1)CCC2`, the activity change, negative = inhibition is -49.3%.
To `C/C=C/c1ccccc1[C@@H]1[C@@H](C#N)N(c2nc(CC)cs2)[C@@H]1CO` belongs 1.59%; to `COc1ccc2cc(-c3ccccc3NC(=O)CN)ccc2c1`, 70.1%; to `CNc1nc(N2CCN(Cc3nccn3C(C)C)CC2)nc2c1CCC2`, 8.7%.
Then `COc1cccc(C(=O)Nc2ccc(-c3nc(Cn4nc(C)c(C)c4C)c(C)o3)cc2)c1`, with -97.6% (active).
Then `O=C1CCCN1CC1CN(c2ncc(F)cn2)Cc2nccn2C1` (stereo not drawn), with 4.1%; and `Clc1cccc(CN2CC3CCCC(C2)C3N2CCOCC2)c1Cl` (stereo not drawn), with 9.4%; and `CC(C)(C)c1nc(-c2cccc(NS(=O)(=O)c3c(F)cccc3F)c2F)c(-c2ccnc(N)n2)s1`, with -83.7% (active).
For `CN1C(=O)CCc2cc(C(=O)NC3CCCC3)ccc21`, the activity change, negative = inhibition is 9.57%.
Regarding `COc1cc(COC2CN(C(=O)c3csc(SC)n3)CC(=O)N(C(C)C)C2)cc(OC)c1` (stereo not drawn), the activity change, negative = inhibition is -6.26%.
In the case of `COCC(=O)Nc1ccc(-c2nc(-c3cc(C)ccc3C)co2)cc1`, the activity change, negative = inhibition is 11.3%.
Then `O=C(CSc1nc2ccc(N3C(=O)c4ccccc4C3=O)cc2s1)N1CCOCC1`, with 1.26%.
To `COc1ccc(S(=O)(=O)Nc2ccc3c(c2)C(=O)N([C@@H](C)CO)C[C@H](C)[C@H](CN(C)Cc2ccc(C(F)(F)F)cc2)OCCCC[C@@H](C)O3)cc1` belongs -47%.
For the compound `CC(C)(C)c1ccc(Oc2ccc(NC(=O)Cc3cccs3)cn2)cc1`, the activity change, negative = inhibition was -76.9% (active).
In the case of `CN(Cc1cccnc1)C1COC2(CCN(Cc3cccs3)CC2)C1` (stereo not drawn), the activity change, negative = inhibition is 1.79%.
To `CN1CCN(C(=O)c2cncc(N3CCC4(CCOCC4)CC3)n2)CC1` belongs -7.63%; to `Cc1nc(C)n(C(=O)N2CCOCC2)n1`, -8.09%.
Then `S=C(NCCCc1cnc[nH]1)NCCCN(Cc1ccc(Cl)c(Cl)c1)c1ccc(Br)cn1`, with -78.1% (active); and `COc1cccc(NC2COC3(CCN(S(=O)(=O)c4cccc(F)c4)CC3)C2)c1` (stereo not drawn), with -1.19%; and `Cc1ccc(S(=O)(=O)Nc2ccc3c(c2)C(=O)N([C@@H](C)CO)C[C@@H](C)[C@H](CN(C)Cc2ccc(C(F)(F)F)cc2)O3)cc1`, with -72.9% (active).
In the case of `CN(CC1Cc2ccccc2O1)S(=O)(=O)NCc1ccccc1` (stereo not drawn), the activity change, negative = inhibition was 0.376%.
Consider `O=C(CC1CCN(Cc2ccccn2)CC1)Nc1ccc(OC2CCCC2)cc1`, for which the activity change, negative = inhibition was -69.9%.
To `CCOC(=O)c1c(C(F)(F)F)cc(-c2ccccc2)nc1C` belongs 12.4%; to `COc1ccc(-c2cc(C)cnc2-n2cnnc2)cn1`, 4.46%; to `COc1cccc(-c2nc(C)c(-c3ccc(SCc4cccc5ccccc45)nn3)s2)c1`, -1.38%.
Then `C=CCNC(=O)c1c(O)c2cccnc2n(-c2cccc(F)c2)c1=O`, with -76.4% (active).
Regarding `CCCC1CCC(c2ccc(-c3ccc(CC)cn3)cc2F)CC1` (stereo not drawn), the activity change, negative = inhibition was -76% (active).
In the case of `O=C(Nc1ccccc1Br)c1nc(Nc2ccccc2)c2ccccc2n1`, the activity change, negative = inhibition was -74.2% (active).
Then `CCN(CC)C(=O)[C@@H]1C[C@H](N)CN1C(=O)Cc1ccc(F)c(C)c1`, with 3.3%; and `O=C(NCCc1c[nH]c2ccccc12)c1cc(=O)nc2sc(N3CCCC3)nn12`, with 5.09%.
Then `CCOC(=O)c1nc(N2CCC(c3ccccc3)C2)c2ccccc2n1` (stereo not drawn), with 11.8%.
Then `CC(C)C(=O)Nc1cccnc1-c1ccc(C(C)N2CCOCC2)cc1` (stereo not drawn), with 0.361%; and `O=C(C1CC=CC1)N1CCC2(CCN(Cc3cccc(F)c3)CC2)C1`, with -9.86%.
For `O=S(=O)(c1ccc(Cl)c(Cl)c1)N1CCc2c([nH]c3ccccc23)C1C(F)(F)F` (stereo not drawn), the activity change, negative = inhibition is -82.6% (active).
As to `O=C(Cn1c(C(=O)c2ccccc2)nc2ccccc21)c1ccc(Br)cc1`, the activity change, negative = inhibition is -103% (active).
Take `CCOC(=O)CCSc1nnc(CNc2cccc(Cl)c2)n1CCc1ccccc1`: the activity change, negative = inhibition is 19.4%.
For `CN(C)C(=O)C[C@]12COC[C@H]1CN(Cc1ccc3ccccc3n1)C2`, the activity change, negative = inhibition was -5.46%.
Then `Cc1nc(C)n(CCC(=O)N2CCN(S(=O)(=O)c3ccccc3)CC2)n1`, with 55.6%; and `O=C(O)CC1CCC(c2ccc(-c3ccc(Nc4ccc(C(F)(F)F)nc4)cn3)cc2)CC1` (stereo not drawn), with -61.2%; and `O=C(Cn1ncc2c(N3CCN(c4ccccn4)CC3)ncnc21)NCc1ccc(F)c(Cl)c1`, with -16.9%.
As to `Cc1nn(C)cc1-c1ccnc(NCC2CCN(Cc3ccccc3)C2)n1` (stereo not drawn), the activity change, negative = inhibition is -13.6%.
Then `Cc1ccc2[nH]c3c(c2c1)CCNC31C(=O)N(C)c2ccc(Br)cc21` (stereo not drawn), with 1.48%; and `Cc1nc([C@@H]2C[C@H]3CCN(Cc4sccc4C)C[C@@H]3O2)no1`, with 95.8%.
As to `COCCn1c(C(=O)NCCCN(C)C)cc2c1c1ccccc1n2C`, the activity change, negative = inhibition was -12.8%.
`COc1ccc(OCC(=O)N2CCC3(CC2)Nc2ccc(Cl)cc2-n2cccc23)cc1`: the activity change, negative = inhibition is 25.9%.
Then `Cc1cc(C)c2c(-n3cccc3)c(C(=O)c3ccc(Cl)cc3)sc2n1`, with -91.8% (active).
`O=C(COc1ccc(C(=O)c2ccccc2)cc1)NC1CCN(Cc2ccccc2)CC1`: the activity change, negative = inhibition was 25.7%.
With `Cc1ccc(-c2nnn(CC(=O)N(CC(=O)NC(C)(C)C)c3ccc(C(C)C)cc3)n2)o1`, the activity change, negative = inhibition was -40.3%.
Then `Cc1noc(C)c1CN1CC2C[C@H](C(=O)NCCN(C)C)N(C)C2C1` (stereo partly drawn), with -7.4%; and `Cc1ccc(-c2ccccc2[C@H]2[C@@H](C#N)N(c3ncc(-c4ccccc4)s3)[C@@H]2CO)cc1`, with -77.5% (active).
To `CC(C)n1cnc(-c2cc(C(=O)N3CCC(N(C)C)CC3)c3ccccn23)c1` belongs -48.2%.
Consider `COc1ccc(-n2c(=O)c(C(=O)Nc3ccccc3C)c(O)c3cccnc32)cc1`, for which the activity change, negative = inhibition was 33.1%.
To `Cc1ccc2cc(CN(c3ccc(C)c(C)c3)S(C)(=O)=O)c(=O)[nH]c2c1` belongs -50.6%.
On to `O=C(Nc1cccc(N2CCCCS2(=O)=O)c1)c1ccc(-n2cccn2)nc1`, for which the activity change, negative = inhibition was 6.32%.
Then `CC1(C)[C@]2(C(=O)NCCCc3nc4ccccc4o3)CC[C@@]1(C)OC2=O`, with 4.16%; and `Cc1nc(-c2cccc(F)c2)sc1CCNC(=O)C12CC3CC(CC(C3)C1)C2`, with -46.4%; and `COc1ccc(-c2noc(CSc3nc(C)cc(=O)[nH]3)n2)cc1OC`, with 32.8%.
Then `Cc1ccc(C)c(-c2coc(-c3ccc(NC(=O)Cc4cccs4)cc3)n2)c1`, with 7.55%.
Then `CN(Cc1ccoc1)c1nc(-c2cccnc2)nc2c1cnn2C`, with -58.5%.
`C[C@@H]1CN([C@H](C)CO)C(=O)c2cc(NS(=O)(=O)c3ccccc3)ccc2O[C@@H](C)CCCCO[C@H]1CN(C)C(=O)C1CCCCC1`: the activity change, negative = inhibition was -116% (active).
Then `Cc1ccsc1CN(CCCN1CCOCC1)CC1=Cc2ccccc2OC1`, with 97.9%; and `O=C(CCCn1cnnn1)N1CCc2onc(-c3cccc(F)c3)c2C1`, with -6.14%; and `CC1CCN(C(=O)c2cc(=O)n(CC(=O)Nc3ccc(C(C)C)cc3)c3ccccc23)CC1`, with -28.9%.
Turning to `O=C1CCc2cc(S(=O)(=O)Nc3cccc(Cl)c3)cc3c2N1CC3`, the activity change, negative = inhibition was -27.2%.
To `Cc1ccsc1C(=O)N1CCCC2(C1)Nc1cccnc1NC2=NC1CCCC1` (stereo not drawn) belongs -22.8%; to `Cc1nn(C)c2c1C(c1cc(F)ccc1-n1cccn1)CC(=O)N2` (stereo not drawn), -37.8%.
Consider `CCCN1CCn2cc(C(=O)N3CCN(c4cccc(OC)c4)CC3)nc2C1`, for which the activity change, negative = inhibition is 15%.
Take `CCN1CCN(c2ncnc3sc(C(=O)NCCc4c[nH]c5ccc(Cl)cc45)c(C)c23)CC1`: the activity change, negative = inhibition was -83.1% (active).
Take `NC(=O)Cc1csc(NC(=O)c2ccc3nc(C(F)(F)F)[nH]c3c2)n1`: the activity change, negative = inhibition is -8.79%.
Then `C=CCn1cc(-c2c(-c3ccccc3)ncn2CCc2ccccn2)cn1`, with -1.4%; and `CC(C)(O)c1cn(C2CCN(C(=O)CCc3ccncc3)CC2)nn1`, with 5.1%; and `COc1ccc(NC(=O)N2CCc3nc(-c4ccccc4)sc3C2)cc1OC`, with 32.4%.
`CN(Cc1noc(C2CCC2)n1)Cc1ncccc1C(=O)O`: the activity change, negative = inhibition is -0.548%.
